Where “and” joins values, the source holds several entries; their conditions need not be identical. Equal values may be shown once. Values without a mark were called inactive. Records with an inconclusive call do not appear. A call without a number means that no potency is given here. Calls of active or inactive are those of the source. Unless noted, calls come from the whole dose curve; as a rule, active = well fitted curve in the direction sought with a large enough effect in the repeat runs; inconclusive = weak or mixed curves; inactive = no such curve, though single readings can be large; an effect the other way counts as inactive or inconclusive.

Assay [1] has as its target Nuclear receptor ROR-gamma (Homo sapiens) (UniProt P51449). The experiment in a line: qHTS assay for small molecule antagonists of the retinoid-related orphan receptor gamma (ROR-gamma) signaling pathway (AID 651802; active = well fitted curve in the direction sought with a large enough effect; an effect the other way counts as inactive or inconclusive; note: nearly all actives have a fitted effect of over 60% in size; note: potency is the fitted concentration of half-maximal effect). Summed up:
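Luminescence (One-Glo, 30 min RT) measured 16 h after compound addition and doxycycline induction at 37C. Reporter: RORE-luciferase under TET-inducible ROR-gamma in CHO cells.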

Assay [2] is described as follows: qHTS assay for small molecule agonists of the antioxidant response element (ARE) signaling pathway measured by Nrf2-dependant transcriptional activity (AID 720636). Note: potency is the fitted concentration of half-maximal effect. An outline of the steps:
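HepG2 ARE-luc reporter line, 1% dialyzed FBS; 6 hr attachment at 37 C, compound pinned in, 16 hr at 37 C/5% CO2; ONE-Glo, 30 min RT, luminescence read.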
A general note: Quantitative high-throughput screening tests each substance at several concentrations.

Assay [3] can be described thus: qHTS assay for small molecule antagonists of the retinoid-related orphan receptor gamma (ROR-gamma) signaling pathway - cell viability counter screen (AID 720652).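 Note: series mostly up to about 92 µM; compound exposure lasted 16 hr before ATP read.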 Summed up: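 Cytotoxicity counter screen: intracellular ATP (CellTiter-Glo luminescence) measured in the doxycycline-induced CHO RORE-luciferase reporter line after 16 hr compound exposure at 37 C, 5% CO2.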

Assay [4] is described as follows: qHTS assay for small molecule agonists of the antioxidant response element (ARE) signaling pathway measured by Nrf2-dependant transcriptional activity - cell viability counter screen (AID 720653). The following applies: ARE-bla HepG2 viability, CellTiter-Glo ATP luminescence, 16 h; stronger effect = lower value. Summed up: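 ARE-bla HepG2 cells treated with compounds for 16 h at 37C; this counter screen measures viability as intracellular ATP by CellTiter-Glo luminescence after 30 min at room temperature.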

The target of assay [5] is Tyrosine-protein kinase Yes (Homo sapiens) (UniProt P07947). The experiment in a line: qHTS for small molecule inhibitors of Yes1 kinase: Primary Screen (AID 686947; active = well fitted curve in the direction sought with a large enough effect; an effect the other way counts as inactive or inconclusive; note: nearly all actives have a fitted effect of over 60% in size). Summed up:
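ADP-Glo luminescence reports ADP formed by 4 nM Yes1 phosphorylating poly(E4Y) (0.3 mg/mL) with 0.1 mM ATP for 60 min at room temperature, following 20 min compound preincubation; normalised between DMSO wells with and without enzyme.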

Assay [6] can be described thus: qHTS for small molecule inhibitors of Yes1 kinase: Counter Assay (AID 686950; active = well fitted curve in the direction sought with a large enough effect; an effect the other way counts as inactive or inconclusive;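 note: no kinase present so only ADP-Glo detection of a fixed ADP amount is tested; luminescence from ADP-Glo reporting ADP in a fixed ATP and ADP mixture; series mostly up to about 77 µM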). An outline of the steps: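 No kinase present; 0.08 mM ATP + 0.02 mM ADP in 50 mM Tris pH 7.5, 10 mM MgCl2, 150 mM NaCl, 1 mM DTT; 20 min compound preincubation, 60 min RT, ADP-Glo luminescence, normalized to ATP/ADP (max) and ATP-only (min).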

Nuclear receptor ROR-gamma (Homo sapiens), sequence (P51449 whole entry, looked up): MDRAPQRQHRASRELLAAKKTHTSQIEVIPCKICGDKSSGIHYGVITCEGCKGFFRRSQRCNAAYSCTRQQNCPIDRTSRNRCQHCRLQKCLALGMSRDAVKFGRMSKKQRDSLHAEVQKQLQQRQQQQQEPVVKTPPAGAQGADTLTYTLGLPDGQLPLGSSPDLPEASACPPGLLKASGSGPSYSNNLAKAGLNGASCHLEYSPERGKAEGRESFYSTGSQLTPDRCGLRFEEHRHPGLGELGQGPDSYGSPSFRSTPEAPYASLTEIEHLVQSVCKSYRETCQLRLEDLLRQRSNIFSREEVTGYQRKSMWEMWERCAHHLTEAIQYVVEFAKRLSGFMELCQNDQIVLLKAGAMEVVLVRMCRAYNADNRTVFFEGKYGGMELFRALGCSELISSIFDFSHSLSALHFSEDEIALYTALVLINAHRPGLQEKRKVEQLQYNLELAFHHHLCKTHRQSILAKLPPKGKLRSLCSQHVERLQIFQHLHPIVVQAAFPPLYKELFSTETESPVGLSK
Tyrosine-protein kinase Yes (Homo sapiens), sequence (P07947 whole entry, looked up): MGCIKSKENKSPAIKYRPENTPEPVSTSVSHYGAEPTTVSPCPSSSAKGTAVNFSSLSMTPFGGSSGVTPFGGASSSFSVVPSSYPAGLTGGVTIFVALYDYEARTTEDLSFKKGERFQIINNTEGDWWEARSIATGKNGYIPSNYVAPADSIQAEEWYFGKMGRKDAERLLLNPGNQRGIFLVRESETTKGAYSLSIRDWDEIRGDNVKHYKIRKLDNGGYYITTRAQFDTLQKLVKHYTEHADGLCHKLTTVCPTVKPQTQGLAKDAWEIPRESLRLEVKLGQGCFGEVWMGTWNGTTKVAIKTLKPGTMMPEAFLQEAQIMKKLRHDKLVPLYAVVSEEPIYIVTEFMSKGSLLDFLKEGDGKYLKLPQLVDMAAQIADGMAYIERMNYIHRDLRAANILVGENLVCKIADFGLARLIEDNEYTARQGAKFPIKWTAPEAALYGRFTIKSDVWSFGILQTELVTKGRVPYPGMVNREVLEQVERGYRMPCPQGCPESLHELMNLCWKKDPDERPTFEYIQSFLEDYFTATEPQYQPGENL

For the compound `CC(C)O`, the Potency entry in assay [1] and in assay [2] was “inactive” each time. The result in assay [3] was inactive. In addition, the max response in assay [4] is 2%.
On to `OCC(O)CO`, for which the Potency entry in assay [1] and in assay [2] was “inactive” throughout. Moreover, the result in assay [3] was inactive. The max response in assay [4] is -6.54% and -5.61%.
With `OC[C@H]1O[C@@H]2O[C@H]3[C@H](O)[C@@H](O)[C@@H](O[C@H]4[C@H](O)[C@@H](O)[C@@H](O[C@H]5[C@H](O)[C@@H](O)[C@@H](O[C@H]6[C@H](O)[C@@H](O)[C@@H](O[C@H]7[C@H](O)[C@@H](O)[C@@H](O[C@H]1[C@H](O)[C@H]2O)O[C@@H]7CO)O[C@@H]6CO)O[C@@H]5CO)O[C@@H]4CO)O[C@@H]3CO`, the Potency result in assay [1] and in assay [2] was “inactive” in each case. Moreover, the result in assay [3] was inactive. The max response in assay [4] was -2.78% and 5.87%.
For `c1ccc2ccccc2c1`, the Potency result in assay [1] and in assay [2] was “inactive” each time. Further, the outcome in assay [3] was inactive. Besides, the max response in assay [4] was 1.06% and 1.45%.
`O=c1n(CC2CO2)c(=O)n(CC2CO2)c(=O)n1CC1CO1` (stereo not drawn): the Potency result in assay [1] was “inactive”. Besides, in assay [2], the Potency is 59.6 µM (active) and 61.1 µM (active). In addition, in assay [3], the outcome was inactive. For the same compound, the max response in assay [4] was -19.7% and -11.1%.
Regarding `C[C@H]1O[C@@H](O[C@H]2[C@@H](O)C[C@H](O[C@H]3[C@@H](O)C[C@H](O[C@H]4CC[C@@]5(C)[C@H](CC[C@@H]6[C@@H]5C[C@@H](O)[C@]5(C)[C@@H](C7=CC(=O)OC7)CC[C@]65O)C4)O[C@@H]3C)O[C@@H]2C)C[C@H](O)[C@@H]1O`, the Potency in assay [1] is 9.44 µM (active). In assay [2], the Potency entry is “inactive”.
Consider `CC1=CC(=O)NS(=O)(=O)O1`, for which the Potency result in assay [1] and in assay [2] was “inactive” in each case. For the same compound, in assay [3], the result was inactive. Also, the max response in assay [4] is 6.07% and 6.81%.
Turning to `ClC(Cl)Cl`, in assay [2], the Potency result was “inactive”. The outcome in assay [3] was inactive. Besides, the max response in assay [4] was -10.5%.
On to `CC(C)(C)CC(C)(C)c1ccc(OCCO)cc1`, for which the Potency in assay [1] is 42.2 µM (active). Also, the Potency entry in assay [2] was “inactive”. For the same compound, the max response in assay [4] was -18%.
On to `C[Si](C)(C)O[Si](C)(C)C`, for which the Potency entry in assay [2] was “inactive”. The max response in assay [4] was -6.75%.
Turning to `NCCO/C=C/[C@H](N)C(=O)O`, in assay [2], the Potency entry is “inactive”. The max response in assay [4] was 6.58%.
On the same counts, the results for `CC(C)CCCCCCc1ccc(O)cc1` are “inactive” and -6.03%.
On the same counts, the results for `OC[C@H]1O[C@@](CO)(O[C@H]2O[C@H](CO)[C@@H](O)[C@H](O)[C@H]2O)[C@@H](O)[C@@H]1O` are “inactive” and -5.77%.
As for `C[C@H](CCC(=O)O)[C@H]1CC[C@H]2[C@@H]3CC[C@@H]4C[C@H](O)CC[C@]4(C)[C@H]3C[C@H](O)[C@]12C`, the Potency entry in assay [2] was “inactive”. In addition, in assay [3], the outcome was inactive. In addition, the max response in assay [4] is -10.6%.
In the case of `CO[C@H]1C[C@@H]2CC[C@@H](C)[C@@](O)(O2)C(=O)C(=O)N2CCCC[C@H]2C(=O)O[C@H]([C@H](C)C[C@@H]2CC[C@@H](OC(=O)C(C)(CO)CO)[C@H](OC)C2)CC(=O)[C@H](C)/C=C(\C)[C@@H](O)[C@@H](OC)C(=O)[C@H](C)C[C@H](C)/C=C/C=C/C=C/1C`, the compound was classed as inactive in assay [5] and in assay [6].
Regarding `C=C(C)C1CC=C(C)CC1` (stereo not drawn), in assay [2], the Potency entry is “inactive”. The max response in assay [4] was -0.676% and -5.86%.
Turning to `CC(C)CCC[C@@H](C)[C@H]1CC[C@H]2[C@@H]3CC=C4C[C@@H](O)CC[C@]4(C)[C@H]3CC[C@]12C`, the Potency result in assay [2] is “inactive”. For the same compound, in assay [4], the max response is -4.46%.
Consider `OCCOCCOCCO`, for which the Potency entry in assay [2] was “inactive”. In addition, the max response in assay [4] was -9.26% and -13.2%.
Turning to `Cc1ccc(S(=O)(=O)NCl)cc1`, in assay [2], the Potency result is “inactive”. Moreover, the max response in assay [4] was -0.456%.
`C=C1C(CCl)(CCl)C2(Cl)C(Cl)C(Cl)C1(Cl)C2(Cl)Cl` (stereo not drawn): the Potency in assay [2] is 66.8 µM (active).
For `CC/C=C\C/C=C\C/C=C\CCCCCCCC(=O)O`, the Potency entry in assay [1] was “inactive”. In addition, in assay [3], the compound was classed as inactive. Further, the max response in assay [4] is -3.01%.
As to `CC(C)[C@@H]1CC[C@@H](C)C[C@H]1O`, the Potency result in assay [2] is “inactive”. The max response in assay [4] is 0.622%.
As for `CO[C@@H]1[C@H](OC(=O)/C=C/C=C/C=C/C=C/C(=O)O)CC[C@]2(CO2)[C@H]1[C@@]1(C)O[C@@H]1CC=C(C)C`, the max response in assay [4] was 8.65%.
Consider `Cc1ccc(S(=O)(=O)O)cc1C`, for which the Potency entry in assay [2] is “inactive”. In addition, the call in assay [3] was inactive. Further, in assay [4], the max response is 12.7%.
As to `CN(CCO)CC(O)Cn1cnc2c1c(=O)n(C)c(=O)n2C` (stereo not drawn) (tested in a mixture with another compound), in assay [2], the Potency result is “inactive”. Also, the max response in assay [4] is 2.54%.
In the case of `C=CC(C)(O)CC/C=C(\C)CCC=C(C)C` (stereo not drawn), the Potency result in assay [2] is “inactive”. Also, the max response in assay [4] was 1.82%.
`CCCCO`: in assay [2], the Potency entry was “inactive”. Further, the outcome in assay [3] was inactive. In addition, in assay [4], the max response was -5.18% and -2.26%.
With `[O-][N+](=Nc1ccccc1)c1ccccc1`, the result in assay [3] was inactive. The max response in assay [4] is -2.2%.
In the case of `N[C@@H](Cc1cc(I)c(Oc2ccc(O)c(I)c2)c(I)c1)C(=O)O`, in assay [2], the Potency result is “inactive”. The max response in assay [4] was -4.18%.
For `CCCCC(CC)COS(=O)(=O)O` (stereo not drawn), the Potency result in assay [2] is “inactive”. Besides, the max response in assay [4] was 8.31%.
Consider `Nc1ccc(N=Nc2ccccc2)c(N)n1`, for which, in assay [1], the Potency result is “inactive”. Moreover, the max response in assay [4] is -11.4% and -26.2%.
Take `CCCCCCCCCCCCCCCCCC(=O)OC[C@@H](O)[C@H]1OC[C@H](O)[C@H]1O`: in assay [2], the Potency result was “inactive”. For the same compound, the max response in assay [4] is -0.0548%.
Consider `O=C(OCc1ccccc1)c1ccc(O)cc1`, for which the max response in assay [4] is -5.99%.
For the compound `O.O.O.O.O.O.O.O=S(=O)([O-])[O-].[Co+2]`, the Potency entry in assay [2] is “inactive”. Moreover, in assay [4], the max response is -4.91%.

(Values after PubChem BioAssay (NCATS).)
